Test results taken from PubChem BioAssay (EPA / NIEHS).
Where “and” joins values, the source holds several entries; their conditions need not be identical. Identical values can stand only once. Inconclusive results are not listed. Some compounds were tested as several samples or in several runs, with calls that do not always agree. Calls of active or inactive are those of the source. Rule for the calls, unless noted: active = hit-call score of the fitted dose curve at least 0.9, where 1 is the maximum; inactive = score below 0.9.

Assay: UKN4_HCS_LUHMES_cell_viability: Viability Assessment in the University of Konstanz (UKN) Leist Lab Neurite Outgrowth Assay in human LUHMES cells (UKN4) (AID 2284232)
Outline: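 Day-2 differentiated LUHMES, 30000 cells/well, dosed ~30 min–2 h post-seeding; 24 h treatment incl. staining; Hoechst H-33342 + calcein-AM at 23.5 h; HCS imaging; DMSO-normalized, bidirectional fit.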

Row | SMILES | AC50 | outcome
1 | CC(C)N(C(=O)SCC(Cl)=C(Cl)Cl)C(C)C | 19.3 µM (active) | 
2 | CC(=NC#N)N(C)Cc1ccc(Cl)nc1 |  | inactive
3 | CCOC(=O)CC(SP(=O)(OC)OC)C(=O)OCC (stereo not given) |  | inactive
4 | CC[C@H](C)[C@H]1O[C@]2(C=C[C@@H]1C)C[C@@H]1C[C@@H](C/C=C(\C)[C@@H](O[C@H]3C[C@H](OC)[C@@H](O[C@H]4C[C@H](OC)[C@@H](NC)[C@H](C)O4)[C@H](C)O3)[C@@H](C)/C=C/C=C3\CO[C@@H]4[C@H](O)C(C)=C[C@@H](C(=O)O1)[C@]34O)O2 | 1.76 µM (active) | 

Assay: UKN2_HCS_IMR90_cell_viability: Viability Assessment in the University of Konstanz (UKN) Leist Lab Neural Crest Cell Migration Assay in human induced IMR90 Pluripotent Stem Cells (UKN2) (AID 2284233);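 note: cells exposed to compound for 24 h after a 24 h migration phase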
Outline: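 After calcein-AM/Hoechst staining, viability is quantified by high-content fluorescence imaging, relative to DMSO, in iPSC (IMR90)-derived neural crest cells. Exposure lasts 24 h, starting after a 24 h migration period on PLO/laminin/fibronectin coating.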

Row | SMILES | outcome | AC50
5 | CCOP(=S)(Oc1cnc(C(C)(C)C)nc1)OC(C)C (stereo not given) | inactive | 
6 | CCOP(=O)(NC(C)C)Oc1ccc(SC)c(C)c1 (stereo not given) | inactive | 
7 | CCOP(=O)(OCC)Oc1cc(C)nc(C(C)C)n1 | inactive | 
8 | CC(=NC#N)N(C)Cc1ccc(Cl)nc1 | inactive | 
9 | CCOC(=O)CC(SP(=O)(OC)OC)C(=O)OCC (stereo not given) | inactive | 
10 | COP(=O)(OC)OC(Br)C(Cl)(Cl)Br (stereo not given) |  | 21.6 µM (active)
11 | CN(C)[C@@H]1C(=O)C(C(N)=O)=C(O)[C@@]2(O)C(=O)C3=C(O)c4c(O)cccc4[C@@](C)(O)[C@H]3[C@H](O)[C@@H]12 |  | 90 µM (active)
12 | CCCSP(=O)(OCC)SCCC | inactive | 
13 | CCOP(=S)(OCC)OC(Cl)C(Cl)(Cl)Cl (stereo not given) | inactive | 
14 | CCCCSP(=O)(SCCCC)SCCCC | inactive | 
15 | CC[C@H](C)[C@H]1O[C@]2(C=C[C@@H]1C)C[C@@H]1C[C@@H](C/C=C(\C)[C@@H](O[C@H]3C[C@H](OC)[C@@H](O[C@H]4C[C@H](OC)[C@@H](NC)[C@H](C)O4)[C@H](C)O3)[C@@H](C)/C=C/C=C3\CO[C@@H]4[C@H](O)C(C)=C[C@@H](C(=O)O1)[C@]34O)O2 |  | 3.1 µM (active) and 3.81 µM (active)
16 | CON=C(C(=O)OC)c1ccccc1CON=C(C)c1cccc(C(F)(F)F)c1 |  | 50 µM (active)
17 | O=[N+]([O-])c1cc(C(F)(F)F)c(Cl)c([N+](=O)[O-])c1Nc1ncc(C(F)(F)F)cc1Cl |  | 1.48 µM (active)

Assay: CCTE_Mundy_HCI_Cortical_NOG_NeuronCount: CCTE's Neurite Outgrowth Assay in rat cortical cells for Neuron Count, Mundy Lab (AID 2284236; active = hit-call score of the fitted dose curve at least 0.9, where 1 is the maximum;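 note: neurons counted by imaging betaIII-tubulin and Hoechst stained cortical cells; cells exposed to compound for about 48 hours before fixation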)
Outline: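 Read-out: neuron number by high-content imaging of betaIII-tubulin (Alexa Fluor-488) and Hoechst-labelled rat primary cortical cells.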

Row | SMILES | AC50 | outcome
18 | CCOP(=S)(Oc1cnc(C(C)(C)C)nc1)OC(C)C (stereo not given) | 28 µM (active) | inactive
19 | CC(C)N(C(=O)SCC(Cl)=C(Cl)Cl)C(C)C |  | inactive
20 | CCOP(=O)(NC(C)C)Oc1ccc(SC)c(C)c1 (stereo not given) |  | inactive
21 | CCOP(=O)(OCC)Oc1cc(C)nc(C(C)C)n1 |  | inactive
22 | CC(=NC#N)N(C)Cc1ccc(Cl)nc1 |  | inactive
23 | COP(=O)(OC)OC(Br)C(Cl)(Cl)Br (stereo not given) | 30.2 µM (active) and 29.5 µM (active) | 
24 | C=C(C)[C@H]1Cc2c(ccc3c2O[C@@H]2COc4cc(OC)c(OC)cc4[C@@H]2C3=O)O1 | 0.135 µM (active) | 
25 | CN(C)[C@@H]1C(=O)C(C(N)=O)=C(O)[C@@]2(O)C(=O)C3=C(O)c4c(O)cccc4[C@@](C)(O)[C@H]3[C@H](O)[C@@H]12 | 76.9 µM (active) | 
26 | CSC1=N[C@@](C)(c2ccccc2)C(=O)N1Nc1ccccc1 |  | inactive
27 | CCOP(=S)(OCC)Oc1ccc2c(C)c(Cl)c(=O)oc2c1 |  | inactive
28 | CCCSP(=O)(OCC)SCCC |  | inactive
29 | CC1=NNC(=O)N(/N=C/c2cccnc2)C1 |  | inactive
30 | CCCSP(=O)(OCC)Oc1ccc(Br)cc1Cl (stereo not given) |  | inactive
31 | CCOP(=S)(OCC)OC(Cl)C(Cl)(Cl)Cl (stereo not given) | 50 µM (active) and 21.7 µM (active) | 
32 | CCCCSP(=O)(SCCCC)SCCCC | 86.4 µM (active) and 68.4 µM (active) | 
33 | CC[C@H](C)[C@H]1O[C@]2(C=C[C@@H]1C)C[C@@H]1C[C@@H](C/C=C(\C)[C@@H](O[C@H]3C[C@H](OC)[C@@H](O[C@H]4C[C@H](OC)[C@@H](NC)[C@H](C)O4)[C@H](C)O3)[C@@H](C)/C=C/C=C3\CO[C@@H]4[C@H](O)C(C)=C[C@@H](C(=O)O1)[C@]34O)O2 | 1.23 µM (active) and 1.7 µM (active) | 
34 | CON=C(C(=O)OC)c1ccccc1CON=C(C)c1cccc(C(F)(F)F)c1 | 1.78 µM (active) | 
35 | O=[N+]([O-])c1cc(C(F)(F)F)c(Cl)c([N+](=O)[O-])c1Nc1ncc(C(F)(F)F)cc1Cl | 1.94 µM (active) | 

Assay: CCTE_Mundy_HCI_Cortical_NOG_BPCount: CCTE's Neurite Outgrowth Assay in rat cortical cells for Branch Point Count, Mundy Lab (AID 2284237);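 for AC50: branch points counted about two days after chemical exposure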
Outline: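 Measured 50.33 h after dosing, this morphology endpoint uses rat primary cortical cultures labelled for betaIII-tubulin. Branch points are quantified by high-content imaging, with DMSO as negative control and baseline.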

Row | SMILES | AC50 | outcome
36 | CCOP(=S)(Oc1cnc(C(C)(C)C)nc1)OC(C)C (stereo not given) | 22800 nM (active) | inactive
37 | CCOP(=S)(OCC)SCCSCC |  | inactive
38 | S=C1NCCN1 |  | inactive
39 | CC(C)N(C(=O)SCC(Cl)=C(Cl)Cl)C(C)C |  | inactive
40 | CCOP(=O)(NC(C)C)Oc1ccc(SC)c(C)c1 (stereo not given) |  | inactive
41 | CCOP(=O)(OCC)Oc1cc(C)nc(C(C)C)n1 |  | inactive
42 | COP(=O)(OC)C(O)C(Cl)(Cl)Cl (stereo not given) |  | inactive
43 | CC(=NC#N)N(C)Cc1ccc(Cl)nc1 |  | inactive
44 | COP(=O)(NC(C)=O)SC (stereo not given) |  | inactive
45 | CCOC(=O)CC(SP(=O)(OC)OC)C(=O)OCC (stereo not given) |  | inactive
46 | CCOP(=S)(OCC)Oc1cc(C)nc(C(C)C)n1 | 110 nM (active) | 
47 | CCOP(=O)(SC(C)CC)N1CCSC1=O (stereo not given) |  | inactive
48 | COP(=O)(OC)OC(Br)C(Cl)(Cl)Br (stereo not given) | 30.4 µM (active) and 22.1 µM (active) | 
49 | C=C(C)[C@H]1Cc2c(ccc3c2O[C@@H]2COc4cc(OC)c(OC)cc4[C@@H]2C3=O)O1 | 17.5 nM (active) | 
50 | CN1COCN(Cc2cnc(Cl)s2)C1=N[N+](=O)[O-] |  | inactive
51 | CN(C)[C@@H]1C(=O)C(C(N)=O)=C(O)[C@@]2(O)C(=O)C3=C(O)c4c(O)cccc4[C@@](C)(O)[C@H]3[C@H](O)[C@@H]12 |  | inactive
52 | CCOP(=S)(OCC)Oc1ccc([N+](=O)[O-])cc1 | 24700 nM (active) | 
53 | CSC1=N[C@@](C)(c2ccccc2)C(=O)N1Nc1ccccc1 |  | inactive
54 | CCOP(=S)(OCC)Oc1ccc2c(C)c(Cl)c(=O)oc2c1 | 86400 nM (active) | 
55 | CCCSP(=O)(OCC)SCCC |  | inactive
56 | CC1=NNC(=O)N(/N=C/c2cccnc2)C1 |  | inactive
57 | CCCSP(=O)(OCC)Oc1ccc(Br)cc1Cl (stereo not given) |  | inactive
58 | CCOP(=S)(OCC)OC(Cl)C(Cl)(Cl)Cl (stereo not given) | 50 µM (active) and 28.7 µM (active) | 
59 | CCCCSP(=O)(SCCCC)SCCCC | 84.4 µM (active) and 76 µM (active) | 
60 | C[N+]1(C)CCCCC1 |  | inactive
61 | CC[C@H](C)[C@H]1O[C@]2(C=C[C@@H]1C)C[C@@H]1C[C@@H](C/C=C(\C)[C@@H](O[C@H]3C[C@H](OC)[C@@H](O[C@H]4C[C@H](OC)[C@@H](NC)[C@H](C)O4)[C@H](C)O3)[C@@H](C)/C=C/C=C3\CO[C@@H]4[C@H](O)C(C)=C[C@@H](C(=O)O1)[C@]34O)O2 | 883 nM (active) and 1.53 µM (active) | 
62 | CON=C(C(=O)OC)c1ccccc1CON=C(C)c1cccc(C(F)(F)F)c1 | 929 nM (active) | 
63 | O=[N+]([O-])c1cc(C(F)(F)F)c(Cl)c([N+](=O)[O-])c1Nc1ncc(C(F)(F)F)cc1Cl | 740 nM (active) | 
